{
  "source": "PubChem BioAssay (NCATS)",
  "note": "Inconclusive results are not listed. Activity calls are given as the source filed them. The call rests on the fitted dose curve; in most records, active means well fitted inhibition curve with a large enough effect; inconclusive means small, poorly fitted or top-dose-only effect; inactive means no such curve, though single readings can be large or run the other way. On the % scale 0 is the no-effect control and ±100 the full control effect; potency means the concentration at half of the fitted maximal effect.",
  "data": [
    {"molecular_target": "Retinal dehydrogenase 2 (Homo sapiens) (UniProt O94788)", "assay": "qHTS for Inhibitors of the Aldehyde Dehydrogenase Family (ALDH1A2) Confirmation screens (AID 2061314); further: nearly all actives have a fitted effect of over 65% in size", "details": "ALDH1A2 enzyme inhibition qHTS confirmation; series mostly up to 45.9 µM; activity, negative = inhibition: at the top concentration", "values": [
      {"smiles": "COCCNC(=O)CCSc1nc(-c2ccc(OC)cc2)cc(C(F)(F)F)n1", "activity, negative = inhibition": "-22.7% (inactive)"},
      {"smiles": "COc1ccc(OC)c(NC(=O)CSc2nnc3ccc4ccccc4n23)c1", "activity, negative = inhibition": "-14.7% (inactive)"},
      {"smiles": "COc1ccc(CN(C)c2ccc(-c3nc(-c4ccccc4)no3)cc2[N+](=O)[O-])cc1", "activity, negative = inhibition": "-18.2% (inactive)"},
      {"smiles": "COc1ccc(C(=O)Nc2ccc(-c3cc(C(F)(F)F)nn3-c3ccccc3)cc2)cc1OC", "activity, negative = inhibition": "-23.1% (inactive)"},
      {"smiles": "COC(=O)c1cc(C)nc2c1c(=O)nc(SCc1cccc(C)c1)n2C1CC1", "activity, negative = inhibition": "-20.4% (inactive)"},
      {"smiles": "CN(C)C(=O)c1ccc(-c2cc[nH]c(=O)c2N)cc1", "Potency": "0.4 µM (active)"},
      {"smiles": "CC[C@H]1CN(C(=O)Nc2cccc(C(F)(F)F)c2)CC[C@H]1CC(=O)N(C)CCC#N", "activity, negative = inhibition": "-9.54% (inactive)"},
      {"smiles": "Cc1nc2c(c(C)c1CCC(=O)Nc1ccc(F)cc1)c(=O)n(C)c(=O)n2C", "outcome": "inactive"},
      {"smiles": "Cc1noc(Nc2sc3c(c2-c2nc4ccccc4s2)CCNC3)n1", "Potency": "25.2 µM (active)"},
      {"smiles": "Nc1c(-c2ccccc2)cc[nH]c1=O", "Potency": "0.159 µM (active)"},
      {"smiles": "COc1ccc(-c2ccc(C(=O)Nc3cccc(C(F)(F)F)c3)cc2)nn1", "activity, negative = inhibition": "-12.4% (inactive)"},
      {"smiles": "NS(=O)(=O)c1ccc(-n2nc(-c3ccncc3)nc2C2CCOC2)cc1", "note": "(stereo not given)", "activity, negative = inhibition": "-18.6% (inactive)"},
      {"smiles": "Cn1cc(S(=O)(=O)N2CCCCC2)cc1C(=O)Nc1ccc(OC(F)(F)F)cc1", "activity, negative = inhibition": "-21% (inactive)"},
      {"smiles": "COc1ccc(N(C)C(=O)c2cn(C)c(=O)c3cc(OC)c(OC)cc23)cc1", "activity, negative = inhibition": "-5.06% (inactive)"},
      {"smiles": "COc1cc(OC)cc(C(=O)NCCc2csc3nc(-c4ccccc4F)nn23)c1", "activity, negative = inhibition": "-2.68% (inactive)"},
      {"smiles": "Cc1ccc(-n2c(-c3cccc(C)c3)nc3c(cnn3-c3ccccc3)c2=O)cc1", "activity, negative = inhibition": "-10.2% (inactive)"},
      {"smiles": "CCN(C(=O)c1sc2nc3n(c(=O)c2c1C)CCCCC3)c1ccccc1F", "activity, negative = inhibition": "-11.9% (inactive)"},
      {"smiles": "Cc1nn(-c2ccc3nncn3n2)c(C)c1CCC(=O)Nc1ccc(OC(F)(F)F)cc1", "outcome": "inactive"},
      {"smiles": "CCOC(=O)c1ccccc1NC(=O)c1cnc(N2CCOCC2)c2ccccc12", "activity, negative = inhibition": "4.38% (inactive)"},
      {"smiles": "Cc1cc(C)n2nc(CNS(=O)(=O)c3ccc(Cl)cc3)nc2n1", "activity, negative = inhibition": "-0.953% (inactive)"},
      {"smiles": "COc1cccc(-c2ccc(C(=O)N3CCC(N[S+](=O)([O-])CCC(F)(F)F)CC3)cc2)c1", "outcome": "inactive"},
      {"smiles": "COC(=O)c1ccccc1NC(=O)CCCS(=O)(=O)c1nc(-c2ccccc2OC)cc(C(F)(F)F)n1", "activity, negative = inhibition": "-38.2% (inactive)"},
      {"smiles": "Cc1nn2c(=O)cc(COC(=O)c3ccc(F)cc3)nc2s1", "activity, negative = inhibition": "-3.77% (inactive)"},
      {"smiles": "CC(=O)c1ccc(NC(=O)CCc2c(C)nn(-c3ccc4nnc(C)n4n3)c2C)cc1", "activity, negative = inhibition": "-2.27% (inactive)"},
      {"smiles": "O=C(c1nccc2ccccc12)N1CCc2nc3cc[nH]n3c(=O)c2C1", "activity, negative = inhibition": "3.35% (inactive)"},
      {"smiles": "CN(CC(=O)Nc1ccc(OC(F)(F)F)cc1)S(=O)(=O)c1ccc2c(c1)CCC(=O)N2", "activity, negative = inhibition": "-4.54% (inactive)"},
      {"smiles": "O=c1c2nc(OCc3ccc(F)cc3)ccc2ncn1C1CC1", "activity, negative = inhibition": "-21.7% (inactive)"},
      {"smiles": "COc1ccccc1CC(=O)NCc1cccnc1-n1cnc2ccccc21", "activity, negative = inhibition": "-1.72% (inactive)"},
      {"smiles": "O=C(COc1ccccc1-c1nc(-c2ccccc2)no1)Nc1ccc([N+](=O)[O-])cc1", "activity, negative = inhibition": "-5.98% (inactive)"},
      {"smiles": "CCOc1ccc(CNC(=O)C2CCCCN2S(=O)(=O)c2ccc(F)cc2)cc1OC", "note": "(stereo not given)", "activity, negative = inhibition": "-15.4% (inactive)"},
      {"smiles": "Fc1cc(F)cc(Cc2nc3nccc(-c4cccnc4)n3n2)c1", "activity, negative = inhibition": "-19.3% (inactive)"},
      {"smiles": "Cc1ccc(CCNC(=O)c2c(C)oc3nc(C)nc(N4CCOCC4)c23)cc1", "activity, negative = inhibition": "-16.9% (inactive)"},
      {"smiles": "COc1ccc(OC)c(CNC(=O)C2CCCCN2S(=O)(=O)c2ccc(F)cc2)c1", "note": "(stereo not given)", "activity, negative = inhibition": "-9.38% (inactive)"},
      {"smiles": "O=S(=O)(NCCn1cc(-c2cncnc2)nn1)c1ccc(Cl)cc1", "outcome": "inactive; activator"},
      {"smiles": "O=C1COc2cc([S+](=O)([O-])Nc3ccc(Cl)c(Cl)c3)c(Cl)cc2N1", "Potency": "14.2 µM (active)"},
      {"smiles": "CCOc1ccc(S(=O)(=O)N2CCN(c3ccccc3)CC2)cc1C(N)=O", "activity, negative = inhibition": "-7.12% (inactive)"},
      {"smiles": "COc1ccc(N2CCN(C(=O)c3cc(NS(=O)(=O)c4ccc(F)cc4)ccn3)CC2)cc1", "activity, negative = inhibition": "-15.3% (inactive)"},
      {"smiles": "COc1ccccc1Cc1nc2ccccc2nc1SCC(=O)Nc1c(C)cccc1C", "activity, negative = inhibition": "-19.1% (inactive)"},
      {"smiles": "COc1ccc(-c2nocc2CCC(=O)NCCc2ccc(S(N)(=O)=O)cc2)cc1", "activity, negative = inhibition": "2.41% (inactive)"},
      {"smiles": "COc1ccc(S(=O)(=O)NCC(c2ccc(N(C)C)cc2)N2CCOCC2)cc1", "note": "(stereo not given)", "activity, negative = inhibition": "-17.6% (inactive)"}
    ]}
  ]
}
